Experimental findings from PubChem BioAssay (NCI) are described below.

A short description of test [1]: NCI Yeast Anticancer Drug Screen. Data for the rad50 strain (AID 155).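 Note: 0% = growth of vehicle-only cultures of the same strain.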 As to conditions: S. cerevisiae rad50 strain growth inhibition; at 50.0 µM; active compounds read high. In short, it runs like this: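 Growth of the mutant yeast was measured after compound exposure and referenced to vehicle-treated cultures.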
A short description of test [2]: NCI Yeast Anticancer Drug Screen. Data for the mec2-1 strain (AID 157). Conditions: S. cerevisiae mec2-1 strain, at 50.0 µM, active compounds read high. In short, it runs like this: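 Compounds were applied to mec2-1 yeast cells. Their growth was then compared with that of vehicle-treated cultures to give growth inhibition.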
Test [3] is described as follows: NCI Yeast Anticancer Drug Screen. Data for the sgs1 mgt1 strain (AID 161).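 Note: 0% = growth of cultures given vehicle only.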 Conditions: S. cerevisiae sgs1 mgt1 strain, at 50.0 µM, active compounds read high. In short, it runs like this: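 This yeast growth screen uses a strain with defined DNA-repair lesions; compound-treated growth is compared with vehicle-treated growth.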
The nature of test [4]: NCI Yeast Anticancer Drug Screen. Data for the cln2 rad14 strain (AID 165).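 Note: 0% = growth equal to vehicle treated cultures.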 As to conditions: S. cerevisiae cln2 rad14 strain, at 50.0 µM, active compounds read high. The procedure, abridged: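 Strain: cln2 rad14 yeast, altered in cell cycle control and DNA damage repair. Read-out: growth inhibition vs vehicle.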
A short description of test [5]: NCI Yeast Anticancer Drug Screen. Data for the bub3 strain (AID 167). As to conditions: S. cerevisiae bub3 mutant strain, at 50.0 µM, active compounds read high. In short, it runs like this:
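Whole-cell yeast assay. The mutant strain was incubated with compounds, and growth inhibition was determined by comparison with vehicle-treated cells.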

A short description of test [6]: NCI Yeast Anticancer Drug Screen. Data for the mlh1 rad18 strain (AID 175). Conditions: S. cerevisiae mlh1 rad18 strain growth inhibition; at 50.0 µM; active compounds read high. In short, it runs like this: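 A repair-deficient yeast strain is exposed to test compound, and growth is scored relative to vehicle-treated controls.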

About 79,000 compounds went through this panel and 15% of them were active in at least one assay; those are over-represented in the sample as a whole. A number with no mark means an inactive call. Active and inactive are the calls of the source. Cut-off read from the data, not from the text of the source: active = growth inhibition above about 70%; inactive = the rest.

Turning to `CC1=C(c2ccc(C)cc2)NC(=S)C(C)C(c2ccc(C)cc2)=N1` (stereo unspecified), the growth inhibition is -11.2% in test [1]; -24.6% in test [2]; 15.3% in test [3]; 8.15% in test [4]; 0.95% in test [5]; 19.8% in test [6].
With `COc1ccc(C(O)C2c3c(cc4c(c3OC)OCO4)CCN2C)c(CO)c1OC` (stereo unspecified), the growth inhibition was 14.4% in test [1]; 12.8% in test [2]; 17.6% in test [3]; 37.5% in test [4]; 17.9% in test [5]; 7.45% in test [6].
For the compound `CC(=O)OCCC1CC2c3[nH]c4ccccc4c3CCN2C1=O` (stereo unspecified), the growth inhibition in test [1] was -3.85%; in test [2] it was -7%; in test [3] it was 15.9%; in test [4], 0.85%; in test [5], 10.7%; in test [6], -22.1%.
For `CCCCCCCCCCCCSCCSCCC`, the growth inhibition is -19.1% in test [1]; -10.7% in test [2]; 1% in test [3]; -14.6% in test [4]; -7.35% in test [5]; 4.5% in test [6].
On to `Cc1cc(C)c2ccccc2n1`, for which the growth inhibition in test [1] is -6.45%; in test [2], -30.4%; in test [3], -8.2%; in test [4], -3.4%; in test [5] it was -5.1%; in test [6], 18.1%.
Regarding `COC(CC1(OC)OC(=O)C=C1N)OC` (stereo unspecified), the growth inhibition in test [1] is -7.05%; in test [2] it was 20.1%; in test [3] it was -12.7%; in test [4], -28.3%; in test [5] it was 16.8%; in test [6], -3.05%.
On to `CC1=C(C(=O)CC(=O)C(=O)Nc2ccc(C)cc2)Sc2ccccc2N1`, for which the growth inhibition in test [1] is -7.35%; in test [2] it was 21.1%; in test [3] it was -16.4%; in test [4] it was 21.9%; in test [5], -9.1%; in test [6], -8.25%.
On to `COc1cc2c(cc1O)C(C)C(c1ccccc1)O2` (stereo unspecified), for which the growth inhibition in test [1] is 3.95%; in test [2] it was 4.8%; in test [3], 9.45%; in test [4], -21.1%; in test [5] it was 7.15%; in test [6], 13.2%.
Regarding `CCN(C(=O)NC(C)(C)C)c1cccc(C)c1`, the growth inhibition is 3.15% in test [1]; -1.9% in test [2]; 0.35% in test [3]; -19.6% in test [4]; -0.3% in test [5]; 5.8% in test [6].
As to `c1csc(C2Nc3ccccc3N2)c1`, the growth inhibition in test [1] was 17.6%; in test [2] it was -4.1%; in test [3], 25.6%; in test [4] it was 15.2%; in test [5], 0.5%; in test [6], 20.4%.
`O=[N+]([O-])c1ccc(-c2csc(NCC3CCCO3)n2)cc1` (stereo unspecified): the growth inhibition was 24.3% in test [1]; -10.6% in test [2]; 49.9% in test [3]; 21.1% in test [4]; 21.6% in test [5]; 17.9% in test [6].
With `CCN(CC)CCOC(=O)C(c1ccccc1)C1C=CCCC1` (stereo unspecified), the growth inhibition was 38.8% in test [1]; 2.6% in test [2]; 19.1% in test [3]; -1.15% in test [4]; -3.1% in test [5]; 30.4% in test [6].
Regarding `CC(C)CCC[C@@H](C)[C@H]1CC[C@@]2(C)C3=C(C(=O)C[C@]12C)[C@@]1(C)CC[C@H](O)C(C)(C)[C@@H]1CC3=O`, the growth inhibition in test [1] is 8.5%; in test [2] it was -16.7%; in test [3], 17.1%; in test [4], -40.6%; in test [5] it was 6.1%; in test [6], 10.3%.
Regarding `CCCCCCCC/C=C/CCCCCCCC(=O)OCC(C)(C)N1C(=O)CCC1=O`, the growth inhibition in test [1] was -11.2%; in test [2], -20.4%; in test [3], -12.6%; in test [4], -11.2%; in test [5] it was -3.45%; in test [6], -7.3%.
For `COC(=O)c1ccc(C)[n+](C2OC(COC(=O)c3ccccc3)C(OC(=O)c3ccccc3)C2OC(=O)c2ccccc2)c1` (stereo unspecified), the growth inhibition is 5.2% in test [1]; 3.45% in test [2]; 8% in test [3]; -25.6% in test [4]; -14.2% in test [5]; 29.1% in test [6].
`O=C(/C=C/c1ccccc1)NC1C=Nc2ccccc2NC1=O` (stereo unspecified): the growth inhibition in test [1] is 13.8%; in test [2], 18.2%; in test [3] it was 7.2%; in test [4] it was -11.9%; in test [5] it was 7.05%; in test [6], 16.1%.
In the case of `COc1cc(C=Nc2ccccc2)ccc1OC(=O)c1ccccc1`, the growth inhibition was 15.8% in test [1]; 23.2% in test [2]; 17.6% in test [3]; 28.7% in test [4]; 16.9% in test [5]; 14.6% in test [6].
With `O=P(OCCCl)(OCCCl)C(c1ccccc1)(c1ccccc1)c1ccccc1`, the growth inhibition in test [1] was 63.4%; in test [2], 35.7%; in test [3], 72.6% (active); in test [4] it was 36.9%; in test [5], 38.5%; in test [6], 65.2%.
For the compound `CCN(CC)c1ccc2c(C)c(Cc3ccccc3)c(=O)oc2c1`, the growth inhibition in test [1] is 1.8%; in test [2], -22.8%; in test [3], 24.6%; in test [4] it was 7.7%; in test [5], 31.9%; in test [6], 0.7%.
Regarding `Cc1nnnn1[C@H]1C(C#N)CC2[C@@H]3CCC4=Cc5nnnn5CC[C@]4(C)C3CC[C@@]21C` (stereo partly specified), the growth inhibition was 23.3% in test [1]; 27.4% in test [2]; 23% in test [3]; 16.6% in test [4]; 13.2% in test [5]; 25.2% in test [6].
Consider `CC(C)CNC(=S)N/N=C/C=C/c1ccc(C(C)C)cc1`, for which the growth inhibition in test [1] was -18.2%; in test [2] it was -12.7%; in test [3] it was 20.3%; in test [4], -16.1%; in test [5] it was 53.9%; in test [6], 0.35%.
